Assay results: PubChem BioAssay
For part of these data: Entries with a potency or affinity are not part of this list. Active and inactive are the calls of the source. Unless noted, no rule for the calls is given here.

target: Protein kinase 7 (PK7), Plasmodium falciparum 3D7 (PF3D7_0213400) (UniProt Q7YTF7); experiment: inhibition of Plasmodium PK7 catalytic activity – biochemical, TCAMS antimalarial set, Kinase-Glo luminescence (AID 1159587); conditions: recombinant PfPK7, Kinase-Glo ATP depletion luminescence
Sequence (Q7YTF7 1-343): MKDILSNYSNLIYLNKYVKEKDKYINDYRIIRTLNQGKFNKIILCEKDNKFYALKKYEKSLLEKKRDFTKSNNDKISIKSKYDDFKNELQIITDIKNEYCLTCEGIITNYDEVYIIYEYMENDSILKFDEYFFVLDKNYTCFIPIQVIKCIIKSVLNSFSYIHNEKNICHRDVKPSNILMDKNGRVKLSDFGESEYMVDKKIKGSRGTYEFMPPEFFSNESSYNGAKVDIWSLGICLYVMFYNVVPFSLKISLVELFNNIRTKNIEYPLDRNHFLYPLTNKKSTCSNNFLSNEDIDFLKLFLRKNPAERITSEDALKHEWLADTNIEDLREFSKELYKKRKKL

outcome, inactive:
O=C(Nc1ccc(-c2nc3ccccc3[nH]2)cc1)c1cncc(Br)c1
NCc1ccc(CNCc2ccc(-c3ccc(-c4nc5ccc(C(F)(F)F)cc5[nH]4)s3)cc2)cc1
O=C(Nc1cccc(CN2CCN(Cc3ccc(O)cc3)CC2)c1)c1cccc(C(F)(F)F)c1
O=C(Nc1ccc(C(F)(F)F)cc1)c1ccc(S(=O)(=O)NCC2CCCN(CC3CCCCC3)C2)cc1 (stereo not drawn)
O=C(/C=C/c1ccc(Cl)c(Cl)c1)NCCCCCN1CCC(NC(=O)NC2CCCCCC2)CC1
O=C(/C=C/c1ccc(Cl)cc1)NCCCCCN1CCCC(C(=O)Nc2ccc(Cl)c(Cl)c2)C1 (stereo not drawn)
Cc1ccc2nc(C)cc(Nc3ccccc3O)c2c1
COc1ccc(NC(=O)CSc2nc(-c3ccccc3Cl)ns2)cc1OC
COc1c(Br)cc(Br)cc1C(C)=O
COc1cc2c(cc1OCCN1CCC(N)CC1)N(C(=O)/C=C/c1ccccc1Cl)CC2
COc1ccccc1C(=O)Nc1cccc(N2CCC(NCc3ccc(-n4cccn4)cc3)CC2)c1
CC(C)c1cc(Oc2c(I)cc(CCNCc3ccccc3)cc2I)ccc1O
Cc1cc(Nc2cccc(Cl)c2)nc2ccc(NC(=O)c3ccc(=O)[nH]c3)cc12
O=C(O)c1ccc2nc(-c3ccccn3)c(-c3ccccn3)nc2c1
Cc1cc(NN=Cc2cccc([N+](=O)[O-])c2)c2ccc(F)cc2n1
OC1(Cc2ccccc2)CCN(Cc2cccc(-c3c[nH]c4nc(NC5CCCC5)ncc34)c2)CC1
COC(=O)c1noc(C)c1I
CC(C)(CNCc1ccc(C(F)(F)F)cc1)c1nc(-c2ccc(Cl)c(O)c2)c(-c2ccncc2)[nH]1
CC1=C(C(=O)Nc2ccc(Cl)cc2)C(c2ccncc2)n2nc(C(F)(F)F)nc2N1 (stereo not drawn)
O=C(Cc1cccnc1)N(Cc1ccc(-c2ccc(CNCc3cccnc3)cn2)cc1)C1CCN(Cc2ccccc2)CC1
CS(=O)(=O)c1ccccc1CNC(=O)c1ccc(-c2ccc(-c3nc4ccc(C(F)(F)F)cc4[nH]3)s2)cc1
Cc1ccc(NC(=O)c2cccc(C#N)c2)cc1-c1ccc(C(=O)Nc2ccncc2)cc1
O=C(/C=C/c1ccc(Cl)c(Cl)c1)NC1CCC(CN2CCC(c3nc4ncccc4[nH]3)CC2)CC1 (stereo not drawn)
OC(CNCc1cccc(Oc2ccc(Cl)cc2)c1)c1cc(C(F)(F)F)cc(C(F)(F)F)c1 (stereo not drawn)
NC(=O)CCC(NC(=O)CNC(=O)Nc1cccc(C(F)(F)F)c1)C(=O)O (stereo not drawn)
CS(=O)(=O)c1ccc(CNCc2ccc(-c3ccc(-c4nc5ccc(C(F)(F)F)cc5[nH]4)cc3)cc2)cc1
O=C(Nc1ccc(Br)cc1)N(CCN1CCOCC1)CC(O)COc1ccc(Cl)c(F)c1 (stereo not drawn)
COc1ccc(Nc2ncc3c(-c4cccc(NC(=O)Cc5ccncc5)c4)c[nH]c3n2)cc1OC
CN(C)c1ccc(-c2ccc(C(=O)NC3CCN(Cc4ccc(C(C)(C)C)cc4)CC3)s2)cc1
Cc1ccc(-c2cc(C(=O)Nc3ccc(S(=O)(=O)N4CCCCC4C)cc3)[nH]n2)c(O)c1 (stereo not drawn)
CCn1c2ccccc2c2cc(C=NNc3cc(C)nc4ccccc34)ccc21
CC(=O)Nc1ncc(C(=O)Nc2cccc(-c3ccc(-c4nc5ccc(C(F)(F)F)cc5[nH]4)cc3)c2)s1
Cc1nc2nc(N)nc(N)c2c(C)c1Cc1cccc(F)c1
O=[N+]([O-])c1ccc(/C=N/Nc2cc(-c3ccccc3)nc3ccccc23)o1
CC(=O)Nc1nc(C(=O)Nc2ccc(-c3ccc(-c4nc5ccccc5[nH]4)cc3)cc2)cs1
COc1cccc2cc(C(=O)N[C@@H](CC(C)C)C(=O)N[C@H](/C=N/N(C)C(=O)OC(C)(C)C)Cc3ccccc3)oc12
Cc1cc(NN=Cc2ccc(Cl)cc2)c2cccc(C)c2n1
Cc1onc(-c2ccccc2Cl)c1C(=O)Nc1cc(Cl)c(Cl)cc1Cl
Cc1cccc2[nH]c(-c3ccc(-c4ccc(CN5CCC(CCN6CCCCC6)CC5)cc4)cc3)nc12

target: Calcium-dependent protein kinase 4 (Plasmodium falciparum (isolate 3D7)) (UniProt Q8IBS5); experiment: PfCDPK4 kinase inhibitors, biochemical, TCAMS library (AID 1159588; cut-off not given, nearly all actives have IC50 up to about 0.91 µM); conditions: recombinant PfCDPK4, Kinase-Glo ATP depletion luminescence
Sequence (Q8IBS5 whole entry, looked up): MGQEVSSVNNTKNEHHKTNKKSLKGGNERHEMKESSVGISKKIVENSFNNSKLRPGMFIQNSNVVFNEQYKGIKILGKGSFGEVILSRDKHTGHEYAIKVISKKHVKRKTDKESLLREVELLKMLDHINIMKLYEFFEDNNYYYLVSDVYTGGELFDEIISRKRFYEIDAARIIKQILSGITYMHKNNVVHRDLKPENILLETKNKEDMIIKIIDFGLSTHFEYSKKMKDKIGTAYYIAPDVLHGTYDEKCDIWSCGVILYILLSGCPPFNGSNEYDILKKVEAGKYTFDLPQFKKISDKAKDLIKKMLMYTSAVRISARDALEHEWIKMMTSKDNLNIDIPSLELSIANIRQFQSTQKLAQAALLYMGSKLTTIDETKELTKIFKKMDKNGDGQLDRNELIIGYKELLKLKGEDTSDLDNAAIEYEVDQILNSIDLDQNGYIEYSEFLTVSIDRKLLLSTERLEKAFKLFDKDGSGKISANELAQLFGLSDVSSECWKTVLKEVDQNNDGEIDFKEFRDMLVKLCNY

outcome, inactive:
O=C(Nc1ccc(-c2nc3ccccc3[nH]2)cc1)c1cncc(Br)c1
NCc1ccc(CNCc2ccc(-c3ccc(-c4nc5ccc(C(F)(F)F)cc5[nH]4)s3)cc2)cc1
O=C(Nc1cccc(CN2CCN(Cc3ccc(O)cc3)CC2)c1)c1cccc(C(F)(F)F)c1
O=C(Nc1ccc(C(F)(F)F)cc1)c1ccc(S(=O)(=O)NCC2CCCN(CC3CCCCC3)C2)cc1 (stereo not drawn)
O=C(/C=C/c1ccc(Cl)c(Cl)c1)NCCCCCN1CCC(NC(=O)NC2CCCCCC2)CC1
O=C(/C=C/c1ccc(Cl)cc1)NCCCCCN1CCCC(C(=O)Nc2ccc(Cl)c(Cl)c2)C1 (stereo not drawn)
Cc1ccc2nc(C)cc(Nc3ccccc3O)c2c1
COc1ccc(NC(=O)CSc2nc(-c3ccccc3Cl)ns2)cc1OC
COc1c(Br)cc(Br)cc1C(C)=O
COc1cc2c(cc1OCCN1CCC(N)CC1)N(C(=O)/C=C/c1ccccc1Cl)CC2
COc1ccccc1C(=O)Nc1cccc(N2CCC(NCc3ccc(-n4cccn4)cc3)CC2)c1
CC(C)c1cc(Oc2c(I)cc(CCNCc3ccccc3)cc2I)ccc1O
Cc1cc(Nc2cccc(Cl)c2)nc2ccc(NC(=O)c3ccc(=O)[nH]c3)cc12
O=C(O)c1ccc2nc(-c3ccccn3)c(-c3ccccn3)nc2c1
Cc1cc(NN=Cc2cccc([N+](=O)[O-])c2)c2ccc(F)cc2n1
OC1(Cc2ccccc2)CCN(Cc2cccc(-c3c[nH]c4nc(NC5CCCC5)ncc34)c2)CC1
COC(=O)c1noc(C)c1I
CC(C)(CNCc1ccc(C(F)(F)F)cc1)c1nc(-c2ccc(Cl)c(O)c2)c(-c2ccncc2)[nH]1
CC1=C(C(=O)Nc2ccc(Cl)cc2)C(c2ccncc2)n2nc(C(F)(F)F)nc2N1 (stereo not drawn)
O=C(Cc1cccnc1)N(Cc1ccc(-c2ccc(CNCc3cccnc3)cn2)cc1)C1CCN(Cc2ccccc2)CC1
CS(=O)(=O)c1ccccc1CNC(=O)c1ccc(-c2ccc(-c3nc4ccc(C(F)(F)F)cc4[nH]3)s2)cc1
Cc1ccc(NC(=O)c2cccc(C#N)c2)cc1-c1ccc(C(=O)Nc2ccncc2)cc1
O=C(/C=C/c1ccc(Cl)c(Cl)c1)NC1CCC(CN2CCC(c3nc4ncccc4[nH]3)CC2)CC1 (stereo not drawn)
OC(CNCc1cccc(Oc2ccc(Cl)cc2)c1)c1cc(C(F)(F)F)cc(C(F)(F)F)c1 (stereo not drawn)
NC(=O)CCC(NC(=O)CNC(=O)Nc1cccc(C(F)(F)F)c1)C(=O)O (stereo not drawn)
CS(=O)(=O)c1ccc(CNCc2ccc(-c3ccc(-c4nc5ccc(C(F)(F)F)cc5[nH]4)cc3)cc2)cc1
O=C(Nc1ccc(Br)cc1)N(CCN1CCOCC1)CC(O)COc1ccc(Cl)c(F)c1 (stereo not drawn)
COc1ccc(Nc2ncc3c(-c4cccc(NC(=O)Cc5ccncc5)c4)c[nH]c3n2)cc1OC
CN(C)c1ccc(-c2ccc(C(=O)NC3CCN(Cc4ccc(C(C)(C)C)cc4)CC3)s2)cc1
Cc1ccc(-c2cc(C(=O)Nc3ccc(S(=O)(=O)N4CCCCC4C)cc3)[nH]n2)c(O)c1 (stereo not drawn)
CCn1c2ccccc2c2cc(C=NNc3cc(C)nc4ccccc34)ccc21
CC(=O)Nc1ncc(C(=O)Nc2cccc(-c3ccc(-c4nc5ccc(C(F)(F)F)cc5[nH]4)cc3)c2)s1
Cc1nc2nc(N)nc(N)c2c(C)c1Cc1cccc(F)c1
O=[N+]([O-])c1ccc(/C=N/Nc2cc(-c3ccccc3)nc3ccccc23)o1
CC(=O)Nc1nc(C(=O)Nc2ccc(-c3ccc(-c4nc5ccccc5[nH]4)cc3)cc2)cs1
COc1cccc2cc(C(=O)N[C@@H](CC(C)C)C(=O)N[C@H](/C=N/N(C)C(=O)OC(C)(C)C)Cc3ccccc3)oc12
Cc1cc(NN=Cc2ccc(Cl)cc2)c2cccc(C)c2n1
Cc1onc(-c2ccccc2Cl)c1C(=O)Nc1cc(Cl)c(Cl)cc1Cl
Cc1cccc2[nH]c(-c3ccc(-c4ccc(CN5CCC(CCN6CCCCC6)CC5)cc4)cc3)nc12
